Laboratory results reported in PubChem BioAssay (Tox21).
Inconclusive results are not listed. A call without a number means that no potency is given here. Active and inactive are the calls of the source. The call rests on the fitted dose curve; in most records, active means well fitted inhibition curve with a large enough effect in the repeat runs; inconclusive means weak or mixed curves; inactive means no such curve, though single readings can be large or run the other way.

Each compound was assayed against Cytochrome P450 3A4 (Homo sapiens) (UniProt P08684) (assay: Cytochrome P450 Family 3 Subfamily A Member 4 (CYP3A4) small molecule antagonists: luciferase reporter qHTS assay (AID 1671201; further: nearly all actives have a fitted effect of over 50% in size)). Settings: P450-Glo CYP3A4 enzyme, luciferin luminescence, 1 h; series mostly up to 115 µM.
In short: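 Room-temperature assay throughout: 10 min compound–enzyme/substrate preincubation, 1 h reaction after NADPH regeneration solution, 20 min detection. Luciferin formed from proluciferin substrate is quantified by luminescence.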
Potency means the concentration at half of the fitted maximal effect.

Cytochrome P450 3A4 (Homo sapiens), sequence (P08684 whole entry, looked up): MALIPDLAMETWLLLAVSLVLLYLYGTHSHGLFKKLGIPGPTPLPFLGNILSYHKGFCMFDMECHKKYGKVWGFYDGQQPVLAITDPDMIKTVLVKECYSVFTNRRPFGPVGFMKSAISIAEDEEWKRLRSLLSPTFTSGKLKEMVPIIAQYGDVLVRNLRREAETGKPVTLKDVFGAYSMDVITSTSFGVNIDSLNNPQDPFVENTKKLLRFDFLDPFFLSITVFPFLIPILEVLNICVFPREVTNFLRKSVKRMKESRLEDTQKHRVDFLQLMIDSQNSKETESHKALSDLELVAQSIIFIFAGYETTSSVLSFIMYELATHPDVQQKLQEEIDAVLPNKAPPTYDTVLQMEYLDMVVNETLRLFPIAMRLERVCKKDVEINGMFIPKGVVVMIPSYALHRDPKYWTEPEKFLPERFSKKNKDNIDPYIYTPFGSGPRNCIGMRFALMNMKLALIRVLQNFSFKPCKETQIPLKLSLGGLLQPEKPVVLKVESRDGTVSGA

**Q.** `COc1ccc(OC)c(OC)c1` was tested. Which Potency did it give?
**A.** The Potency was “inactive”.

**Q.** `C=CCCCCCC` was tested. Which Potency did it give?
**A.** The Potency was “inactive”.

**Q.** `O=C(Cl)c1c(Cl)cccc1Cl` was tested. Which Potency did it give?
**A.** The Potency was “inactive”.

**Q.** For `O=C1Nc2cc(Cl)ccc2Oc2ccccc21`, which Potency is on record?
**A.** Its Potency is “inactive”.

**Q.** With `CC(=O)[C@@]1(O)CC[C@H]2[C@@H]3C[C@H](C)C4=CC(=O)CC[C@]4(C)[C@H]3CC[C@@]21C` as the compound, how does the Potency read?
**A.** Its Potency is “inactive”.

**Q.** With `O=C(O)/C=C/c1cnc[nH]1` as the compound, how does the Potency read?
**A.** The Potency was “inactive”.

**Q.** Which Potency does the source give for `CNS(=O)(=O)Cc1ccc2[nH]cc(CCN(C)C)c2c1` here?
**A.** The Potency was “inactive”.

**Q.** With `O=C1c2cccc(O)c2C(=O)c2c(O)cc(CO)cc21` as the compound, how does the Potency read?
**A.** The Potency was “inactive”.

**Q.** Which Potency does the source give for `CC(CN)CCCN` (stereo not drawn) here?
**A.** Its Potency is 6.33 µM (active).

**Q.** For `CC(C)(C)c1cc(CCC(=O)OCC(COC(=O)CCc2cc(C(C)(C)C)c(O)c(C(C)(C)C)c2)(COC(=O)CCc2cc(C(C)(C)C)c(O)c(C(C)(C)C)c2)COC(=O)CCc2cc(C(C)(C)C)c(O)c(C(C)(C)C)c2)cc(C(C)(C)C)c1O`, which Potency is on record?
**A.** Its Potency is “inactive”.

**Q.** Which Potency does the source give for `Cc1cccc(Oc2ccccc2)c1` here?
**A.** Its Potency is 34.7 µM (active).

**Q.** Which Potency does the source give for `CCCCCCCCCC=O` here?
**A.** The Potency was “inactive”.

**Q.** With `CC(C)CCCCCCOC(=O)c1ccc(C(=O)OCCCCCCC(C)C)c(C(=O)OCCCCCCC(C)C)c1` as the compound, how does the Potency read?
**A.** Its Potency is “inactive”.

**Q.** How did the Potency turn out when `CC(C)CCCC(C)CCO` (stereo not drawn) was run?
**A.** Its Potency is “inactive”.

**Q.** With `CCCC(C)C` as the compound, how does the Potency read?
**A.** The Potency was “inactive”.

**Q.** `O=C=NC1CCC(CC2CCC(N=C=O)CC2)CC1` (stereo not drawn) was tested. Which Potency did it give?
**A.** Its Potency is 3.99 µM (active).

**Q.** Which Potency does the source give for `CCCCC(CC)(CO)CO` here?
**A.** The Potency was “inactive”.

**Q.** How did the Potency turn out when `CC(=O)N(CC(=O)N(C)C)c1ccccc1` was run?
**A.** Its Potency is “inactive”.

**Q.** `CCCCOC(=O)/C=C\C(=O)OCCCC` was tested. Which Potency did it give?
**A.** The Potency was “inactive”.

**Q.** How did the Potency turn out when `O=c1c2ccccc2nnn1CCl` was run?
**A.** The Potency was 11.2 µM (active).

**Q.** With `C1=Cc2ccccc2C1` as the compound, how does the Potency read?
**A.** The Potency was “inactive”.

**Q.** For `CCOc1ccc(NC(=O)CC(C)=O)cc1`, which Potency is on record?
**A.** Its Potency is “inactive”.

**Q.** With `Oc1ccc(C(O)CNCCCCCCNCC(O)c2ccc(O)c(O)c2)cc1O` (stereo not drawn) as the compound, how does the Potency read?
**A.** The Potency was “inactive”.

**Q.** For `N#CCCNCCC#N`, which Potency is on record?
**A.** Its Potency is “inactive”.

**Q.** With `O=C(c1ccccc1)c1ccc2n1CCC2C(=O)O` (stereo not drawn) as the compound, how does the Potency read?
**A.** The Potency was “inactive”.

**Q.** For `CCCCCCCCN(C)C`, which Potency is on record?
**A.** Its Potency is “inactive”.

**Q.** With `COC(Cc1ccccc1)OC` as the compound, how does the Potency read?
**A.** The Potency was “inactive”.

**Q.** `CC(=O)OCCc1ccccc1` was tested. Which Potency did it give?
**A.** The Potency was “inactive”.

**Q.** How did the Potency turn out when `Cc1ccccc1N=Nc1ccc(N=Nc2c(O)ccc3ccccc23)c(C)c1` was run?
**A.** Its Potency is “inactive”.

**Q.** With `CC[C@@H]1C[C@H](N(Cc2cc(C(F)(F)F)cc(C(F)(F)F)c2)C(C)=O)c2cc(C(F)(F)F)ccc2N1C(=O)OC(C)C` as the compound, how does the Potency read?
**A.** The Potency was 0.894 µM (active).

**Q.** `COc1ccc(C(C)=O)cc1` was tested. Which Potency did it give?
**A.** Its Potency is “inactive”.

**Q.** With `CCN(CC)C(C)CN1c2ccccc2Sc2ccccc21` (stereo not drawn) as the compound, how does the Potency read?
**A.** Its Potency is “inactive”.

**Q.** How did the Potency turn out when `C=C(C)C(=O)OCCN(C)C` was run?
**A.** Its Potency is 36 µM (active).
